Laboratory results published in PubChem BioAssay AID1159580 (chemical genetic matrix, 2015).
Several values for one entry are separate records, joined by “and”; a condition that tells them apart may be missing. Equal entries are not always repeated. Among all 5,500 compounds or so, about 2,000 (36%) were called active. Not shown: some 18% with an inconclusive outcome. No stated cut-off is given here; in the data, active means normalized growth mostly below about 0.91 (no sharp cut-off); inconclusive means no clear call, values can overlap the other calls; inactive means mostly above about 0.92. Some of the results follow.

Assay: chemical genetic growth profiling, strain panel (AID 1159580);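 further: tested at 20 µM; growth read once vehicle control cultures reached saturation at 30 °C; 1 = growth at the plate median or of vehicle wells; lower values mean less growth of the strain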
Settings: S. cerevisiae deletion strains, growth OD

Measured: normalized growth

N[C@@H](Cc1ccc(N(CCCl)CCCl)cc1)C(=O)O
inactive: locus YAL013W, strain DEP1, hits give low values 0.988 | locus YAL021C, strain ccr4, hits give low values 0.985 | locus YAL026C, strain drs2, hits give low values 0.997 | locus YAL030W, strain snc1, hits give low values 0.991 | locus YBL061C, strain skt5, hits give low values 0.987 | locus YBR009C, strain hhf1, hits give low values 0.985 | locus YBR021W, strain FUR4, hits give low values 1.05 | locus YBR023C, strain chs3, hits give low values 0.978 | locus YBR171W, strain sec66, hits give low values 0.98 | locus YBR229C, strain ROT2, hits give low values 0.947 | locus YBR231C, strain swc5, hits give low values 0.994 | locus YBR279W, strain paf1, hits give low values 0.988 | locus YCL011C, strain gbp2, hits give low values 0.971 | locus YCL016C, strain dcc1, hits give low values 0.968 | locus YCL029C, strain bik1, hits give low values 0.972 | locus YCL061C, strain MRC1, hits give low values 0.972 | locus YCL069W, strain vba3, hits give low values 0.984 | locus YCR088W, strain abp1, hits give low values 0.986 | locus YDL005C, strain med2, hits give low values 0.995 | locus YDL035C, strain GPR1, hits give low values 0.986 | locus YDL040C, strain nat1, hits give low values 0.985 | locus YDL074C, strain BRE1, hits give low values 0.977 | locus YDL101C, strain DUN1, hits give low values 0.972 | locus YDL134C, strain PPH21, hits give low values 0.987 | locus YDL192W, strain arf1, hits give low values 0.973 | locus YDR001C, strain nth1, hits give low values 0.978 | locus YDR069C, strain doa4, hits give low values 0.996 | locus YDR101C, strain arx1, hits give low values 0.983 | locus YDR137W, strain rgp1, hits give low values 0.964 | locus YDR150W, strain NUM1, hits give low values 0.974 | locus YDR159W, strain sac3, hits give low values 1.01 | locus YDR162C, strain NBP2, hits give low values 0.974 | locus YDR195W, strain ref2 0.975 | locus YDR297W, strain sur2, hits give low values 0.998 | locus YDR318W, strain mcm21, hits give low values 0.984 | locus YDR334W, strain swr1, hits give low values 0.966 | locus YDR335W, strain msn5, hits give low values 0.995 | locus YDR388W, hits give low values 0.984 | locus YDR392W, strain spt3, hits give low values 0.879 | locus YDR502C, strain sam2, hits give low values 0.971 | locus YEL003W, strain gim4, hits give low values 0.996 | locus YEL037C, strain rad23, hits give low values 0.973 | locus YEL061C, strain CIN8 (second series), hits give low values 0.978 | locus YEL061C, strain CIN8, hits give low values 0.982 | locus YER015W, strain faa2, hits give low values 0.995 | locus YER016W, strain bim1, hits give low values 1 | locus YER110C, hits give low values 0.977 | locus YER111C, strain swi4, hits give low values 0.967 | locus YER155C, strain BEM2 (second series), hits give low values 0.991 | locus YER155C, strain BEM2, hits give low values 0.979 | locus YER167W, strain BCK2, hits give low values 0.982 | locus YFR010W, strain ubp6, hits give low values 0.985 | locus YGL078C, strain dbp3, hits give low values 0.986 | locus YGL086W, strain mad1, hits give low values 0.983 | locus YGL167C, strain pmr1, hits give low values 0.987 | locus YGL173C, strain kem1, hits give low values 0.994 | locus YGL227W, strain vid30, hits give low values 0.995 | locus YGL240W, strain doc1, hits give low values 1.02 | locus YGL248W, strain PDE1, hits give low values 0.972 | locus YGL253W, strain hxk2, hits give low values 0.982 | locus YGR078C, strain PAC10, hits give low values 0.986 | locus YGR135W, strain pre9, hits give low values 0.962 | locus YGR229C, strain SMI1, hits give low values 0.974 | locus YGR252W, strain gcn5, hits give low values 1.02 | locus YHR013C, strain ard1, hits give low values 0.932 | locus YHR027C, strain rpn1, hits give low values 0.983 | locus YHR030C, strain SLT2, hits give low values 0.989 and 1.02 | locus YHR079C, strain IRE1 (second series), hits give low values 0.982 | locus YHR079C, strain IRE1, hits give low values 1.03 | locus YHR094C, strain hxt1, hits give low values 0.971 | locus YHR129C, strain ARP1, hits give low values 0.998 | locus YHR142W, strain chs7, hits give low values 0.941 | locus YHR200W, strain rpn10, hits give low values 0.97 | locus YIL066C, strain RNR3, hits give low values 0.983 | locus YIL073C, strain SPO22, hits give low values 0.963 | locus YIL125W, strain kgd1, hits give low values 0.979 | locus YIR030C, strain dcg1, hits give low values 0.981 | locus YJL092W, strain hpr5, hits give low values 0.979 | locus YJL095W, strain BCK1 (second series), hits give low values 0.984 | locus YJL095W, strain BCK1, hits give low values 1 and 1.02 | locus YJL115W, strain asf1, hits give low values 0.981 | locus YJL129C, strain trk1, hits give low values 0.969 | locus YJL134W, strain LCB3, hits give low values 0.981 | locus YJL154C, strain vps35, hits give low values 0.978 | locus YJL164C, strain tpk1, hits give low values 0.949 | locus YJL166W, strain qcr8, hits give low values 0.952 | locus YJL168C, strain set2, hits give low values 0.981 | locus YJL187C, strain SWE1 (second series), hits give low values 0.98 | locus YJL187C, strain SWE1, hits give low values 0.984 | locus YJR043C, strain POL32, hits give low values 0.989 | locus YJR066W, strain TOR1, hits give low values 0.959
